TGFb SMAD3 inh: inhibitors of TGF-b signaling; HepG2 CAGA-GFP TGF-b/SMAD3 reporter, GFP fluorescence, 18 h; TGF-beta stimulated, 500 pg/mL final; Potency, µM (top dose mostly 46.1 µM), inactives show at the highest dose activity, negative = inhibition, most hits filed as inhibitors; 410,000 compounds, 1.2% hits; AID 588855; also: % is scaled to controls: 0 for no effect and ±100 for the full control effect; nearly all actives have a fitted effect of over 65% in size
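Inhibition was scored as loss of TGF-beta-induced (500 pg/mL final, 18 hours, 37 degrees C) GFP in HEPG2 cells carrying a CAGA-GFP reporter, in DMEM with 1% FBS. Well GFP was summed per cell; Activity was normalised to unstimulated and stimulated DMSO wells, then concentration-response fitting.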
ATXN2 expr inh: reduces ATXN2 reporter expression in HEK-293 cells; HEK-293 ATXN2-luciferase reporter, luminescence, 24 h; Potency, µM (doses to about 57 µM), for the others: top-dose activity change, negative = inhibition, most hits filed as inhibitors; 360,000 compounds, 0.72% hits; also: % is scaled to controls: 0 for no effect and ±100 for the full control effect; nearly all actives have a fitted effect of over 55% in size
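qHTS (up to 57 uM final) was run with 24 h compound exposure of reporter cells at 37 °C. Each well was multiplexed: SteadyGlo luminescence measured ATXN2-luciferase expression after a fluorogenic Gly-Phe-AFC viability readout (25 uM final).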
HT1080-NT tox: kills 2HG-producing HT-1080-NT fibrosarcoma cells | 360,000 compounds, 1.6% hits | HT-1080-NT fibrosarcoma viability, CellTiter-Glo ATP luminescence, 48 h | Potency, µM (top dose mostly 46.1 µM), for inactives: top-dose activity, negative = less viability, hits mostly cytotoxic | AID 686970;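 also: NT is the 2HG producing partner of a matched IDH1 knockdown line; 0% = DMSO-treated cells and -100% = media-only wells without cells; nearly all actives have a fitted effect of over 55% in size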
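750 cells/well, RPMI + 5% FBS; 2 h settle, compound pin-transfer, 48 h at 37 degrees C. CellTiter-Glo 10 min RT, luminescence. Normalized to DMSO and media-only wells.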
HepG2 tox: HepG2 cytotoxicity, counter-screen for TGF-b inhibitors. HepG2 CAGA-GFP viability, ATP luminescence, 18 h. Potency, µM (highest dose often 46.1 µM), for inactives: at the top dose activity change, negative = cytotoxicity, usual class: cytotoxic. 410,000 compounds, 0.76% hits
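HepG2 CAGA-GFP cells (1000/well, DMEM with 1% FBS) received compound, then TGF-beta at 500 pg/mL final, and were incubated 18 hours at 37 degrees C. Viability was read by CellTiter-Glo luminescence. Media-only wells were set as complete cell-killing and DMSO as no toxicity.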
HT1080 IDH1KD tx: kills HT-1080 cells with IDH1 knockdown. AID 686971. 360,000 compounds, 2% hits. HT-1080 IDH1 knockdown viability, ATP luminescence, 48 h. Potency, µM (series often up to 46.1 µM), for the others: at the top dose activity, negative = toxicity, usual class: cytotoxic;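 also: 0% = DMSO wells and -100% = cell-free medium wells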
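After a 2 h attachment period, IDH1KD HT-1080 cells took pin-transferred compound for 48 h at 37 °C; ATP-based luminescence after 10 min room-temperature reagent incubation reported viability.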
S2 tox: cell viability loss in ATXN counter-screen | S2 cells (HEK-293 line with an ATXN2-luciferase reporter) viability, CellTiter-Fluor protease fluorescence, 24 h | Potency, µM (doses to about 56.7 µM), actives largely listed as cytotoxic | 400,000 compounds, 0.49% hits | AID 651635; also: nearly all actives have a fitted effect of over 40% in size
An asterisk follows results filed as active; i = inactive; ? = inconclusive; nt = not tested or not shown; ! = repeats disagree; [ ] = dose if it differs, or a comment. Hits are enriched below; roughly 3.8% of the tested compounds scored in any of these assays. Calls follow the shape of the dose curve; as a rule, active = well fitted curve in the direction sought with a large enough effect; inconclusive = small, poorly fitted or top-dose-only effect, or another doubt; inactive = no such curve, though single readings can be large; an effect the other way counts as inactive or inconclusive. Potency is read from the fitted curve at half-maximal effect.

SMILES	TGFb SMAD3 inh	ATXN2 expr inh	HT1080-NT tox	HepG2 tox	HT1080 IDH1KD tx	S2 tox
Cc1cc(SCC(=O)Nc2ccc(C(F)(F)F)cc2)nc(=O)[nH]1	-1.5%	-30.7%	nt	-6.4%	nt	i
CCc1ccn2cc(-c3cc(-c4ccccc4)no3)nc2c1	?	nt	?	10µM*	?	?
Cc1ccc2ccc3ccc(C)nc3c2n1	?	?	0.0058µM*	-9.7%	?	?
COc1cc(=O)n2c(c1C(=O)N(C)Cc1nonc1C)CCN(Cc1cc(C)c(C)cc1C)CC2	nt	nt	nt	nt	nt	i
Cc1ccc(/C=C/C(=O)c2cc(Br)ccc2OC(=O)c2ccco2)cc1	-14.5%	-4.0%	?	11.2µM*	?	i
Cc1oc2ccc(O)c(CN3CCCCCC3)c2c1C(=O)Nc1cccc(C(F)(F)F)c1	?	nt	nt	12.6µM*	nt	nt
Cc1c(C(=O)OC2CCCC2)[nH]c2c1C(=O)CC(c1ccco1)C2 (stereo not given)	?	-5.9%	0.517µM*	-34.8%	1.3µM*	?
C[C@@H]1CN([C@@H](C)CO)C(=O)Cc2cc(NC(=O)Nc3ccc(C(F)(F)F)cc3)ccc2O[C@@H]1CN(C)S(=O)(=O)c1ccc(Cl)cc1	?	?	?	-43.5%	23.1µM*	?
COc1ccccc1N1CCN(C(=O)c2[nH]c(C(F)(F)F)nc2-c2ccccc2)CC1	?	-1.3%	1.3µM*	4.4%	0.82µM*	?
C[C@@H]1CN([C@H](C)CO)C(=O)c2cc(NC(=O)Nc3ccc(C(F)(F)F)cc3)ccc2O[C@H]1CN(C)S(=O)(=O)c1ccc(Cl)cc1	?	-24.3%	-25.1%	2.0%	-22.3%	?
CCOc1ccccc1NC(=O)c1nc(SCc2ccccc2F)ncc1Cl	7.2%	nt	nt	6.0%	nt	nt
Cc1c(Nc2cc(Cl)c3nonc3c2[N+](=O)[O-])c(=O)n(-c2ccccc2)n1C	?	?	3.66µM*	-84.0%	?	28.2µM*
CCC(=O)OCC(=O)N=c1sccn1Cc1ccccc1Cl	-5.9%	0.1%	-2.2%	-6.3%	2.2%	i
CC(C)CCNC(=S)Nc1ccc([N+](=O)[O-])cc1	?	?	?	-46.8%	?	?
O=C(c1cc([N+](=O)[O-])ccc1N1CCCCC1)N1CCc2ccccc21	-0.2%	?	?	-2.6%	2.31µM*	?
COc1ccccc1CCc1nc2ccccc2n1C1CCN(C(=O)c2cc(C)nn2C)CC1	nt	nt	nt	nt	nt	i
Cc1cc(C)cc(-n2c3ccc(NC(=O)Cc4cccc5ccccc45)cc3c(=O)n2C)c1	?	-27.0%	?	-10.8%	2.06µM*	0.562µM*
N#C/C(=C\c1ccncc1)c1nc2ccccc2[nH]1	2.5%	42.1%	-22.6%	-25.3%	-1.2%	i
CCCCN(CCCC)C(=S)N/N=C/c1c(C)[nH]n(-c2ccccc2)c1=O	?	?	?	-20.7%	6.51µM*	i
CS(=O)(=O)N(Cc1ccccc1)c1ccc(C(=O)Nc2ccc(Cl)cc2)cc1	?	?	nt	-102.9%	nt	31.6µM*
CCn1c(SCC(=O)c2[nH]c(C)c(C(C)=O)c2C)nnc1-c1ccccc1	?	-23.2%	-0.7%	3.2%	16.4µM*	i
CS(=O)(=O)c1ncc(Cl)c(C(=O)Nc2ccc(N3CCOCC3)cc2)n1	?	?	3.55µM*	-100.9%	1.58µM*	nt
CCCCCC(=O)O[C@]1(C(C)=O)CC[C@H]2[C@@H]3CCC4=CC(=O)CC[C@]4(C)[C@H]3CC[C@@]21C	?	28.2µM*!	?	-37.5%	?	35.5µM*!
CCOC(=O)[C@H](CCc1ccccc1)N[C@@H](C)C(=O)N(CC(=O)O)C1Cc2ccccc2C1	nt	-3.8%	nt	nt	nt	i
Cc1ccc(NS(=O)(=O)c2ccc3oc(=O)c4ncn(C)c4c3c2)cc1C	-14.7%	-4.1%	nt	-27.1%	nt	i
SMILES	TGFb SMAD3 inh	ATXN2 expr inh	HT1080-NT tox	HepG2 tox	HT1080 IDH1KD tx	S2 tox
Cc1ccc(C2=CC(c3ccccc3F)n3c(nc4ccccc43)N2)cc1C (stereo not given)	?	-9.1%	nt	-6.2%	nt	i
C=C(CCC(=O)c1ccccc1)C(=O)c1ccccc1	-33.4%	?	25.9µM*	10µM*	?	?
CCOC(=O)C[n+]1cccc(Br)c1	-5.5%	nt	nt	-2.8%	nt	nt
COCCOC(=O)C1=C(C)NC2=C(C(=O)CC(c3ccccc3OC)C2)C1c1cccc(O)c1 (stereo not given)	nt	85.1%	nt	nt	nt	nt
O=C(c1ccc(S(=O)(=O)c2cccc(Cl)c2)c([N+](=O)[O-])c1)N1CCN(Cc2ccccc2)CC1	?	?	8.2µM*	2.9%	?	?
COc1ccc(C2CC(=O)NC(NC(=O)c3ccc(Br)cc3)=N2)c(OC)c1OC (stereo not given)	-0.7%	nt	nt	3.9%	nt	nt
O=C(Nc1ccccc1F)c1ccc([N+](=O)[O-])s1	?	-25.4%	?	-67.6%	?	i
O=C(NCC1OCCc2ccccc21)c1ccc(NC(=O)c2ccc(Cl)cc2)cc1 (stereo not given)	?	?	20.6µM*	-67.2%	?	?
CC(C)(C)c1cc(NCCCn2ccnc2)n2ncc(-c3ccccc3)c2n1	?	69.7%	18.4µM*	-105.7%	16.4µM*	i
O=C(NCc1ccncc1)c1cnn(-c2nccc(-c3cccs3)n2)c1C1CC1	nt	nt	nt	nt	nt	i
NC(=S)N/N=C/c1ncc(C(F)(F)F)cc1Cl	4.47µM*	7.94µM*	10.3µM*	-53.0%	5.17µM*	14.1µM*
Oc1ccc(Cl)c2cccnc12	7.08µM*	12.6µM*!	-6.8%	10µM*	-25.3%	?
CC(C)c1c(C(=O)N(C)CC2CCCN(C)C2)cnn1-c1nccc(-c2cccs2)n1 (stereo not given)	nt	nt	nt	nt	nt	i
CC(=O)c1cccc(NS(=O)(=O)c2cc(-c3onc(C)c3C)ccc2C)c1	-7.4%	0.0%	nt	-26.4%	nt	i
COc1ccc(CNC(=O)C(=O)NCCC2CCCCN2S(=O)(=O)c2ccccc2)cc1 (stereo not given)	-7.6%	-12.5%	-4.0%	0.4%	-6.7%	i
Cc1cc(-c2nnc3n2N=C(c2ccc(-c4ccccc4)cc2)CS3)n[nH]1	?	?	23.1µM*	-13.8%	?	?

Screens from PubChem.
